High-throughput results deposited in PubChem by National Center for Advancing Translational Sciences (NCATS).
Shown are actives, neighbours in structure and some others; about 7.9% of the full set was active somewhere.
HCMV antiviral = qHTS Assay for inhibitors of the human cytomegalovirus (HCMV); HFF cells, HCMV-luciferase reporter, 72 h; stronger effect = lower value; activity change, negative = inhibition, % at 57.5 µM; actives 4.5% (n = 410,000); AID 1259415, 2018; in the data active = activity change below about -60%; inconclusive = no clear call, values can overlap the other calls; inactive = above about -39%
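Steps: HFFs plated, 16 h 37C; compounds added; HCMV-luciferase added to MOI 1 PFU/cell; 72 h 37C; OneGlo reagent, 5 min room temperature; luminescence read, normalized to controls.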
FMDV inh = High Throughput Screening for Foot and Mouth Disease Virus Antivirals | FMDV antiviral cell-based qHTS | Potency, µM (top dose mostly 57.9 µM), without a hit: at the top dose activity change, negative = inhibition, hits mostly inhibitors | actives 1.2% (n = 410,000); calls by dose curve; tested in HEK293T cells; note: read-out not given here; potency is the fitted concentration of half-maximal effect; nearly all actives have a fitted effect of over 45% in size
LASV entry inh = qHTS for Inhibitors of binding or entry into cells for Lassa Virus; Potency, µM (doses to about 37.9 µM), without a hit: top-dose activity change, negative = inhibition, actives largely listed as inhibitors; Lassa virus pseudotype entry inhibition, cell reporter; actives 1.2% (n = 300,000); AID 540256, 2011; calls by dose curve; tested in HEK293 cells; note: potency is the fitted concentration of half-maximal effect; nearly all actives have a fitted effect of over 50% in size
Marburg entry inh = qHTS for inhibitors of binding or entry into cells for Marburg Virus. Marburg virus pseudotyped entry inhibition, cell reporter. Potency, µM (top dose mostly 37.8 µM), without a hit: top-dose activity change, negative = inhibition, actives largely listed as inhibitors. actives 1.8% (n = 300,000); calls by dose curve; tested in HEK293 cells; note: potency is the fitted concentration of half-maximal effect
HCV inh = qHTS Assay for Inhibitors of Hepatitis C Virus (HCV); actives 3.4% (n = 340,000); Potency, µM (highest dose often 41.8 µM), inactives show at the highest dose activity change, negative = inhibition, hits mostly inhibitors; Huh7.5.1 HCVcc-Cre infection, luciferase reporter, 44 h; AID 651820, 2012; active = well fitted inhibition curve with a large enough effect; inconclusive = small, poorly fitted or top-dose-only effect, or another doubt; inactive = no such curve, though single readings can be large or run the other way; note: potency is the fitted concentration of half-maximal effect
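HCVcc-Cre virus at an moi near 0.5 was added right after compound to cells cultured 4 h from seeding (1,000 cells/well). Luciferase activity was determined 44 h later, 15 min after substrate addition at RT.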
* hit, by the source's call; ? = inconclusive; nt = no result given; [ ] = dose if it differs, or a comment. % is set by controls: 0 for no effect and ±100 for the full control effect.

SMILES	HCMV antiviral	FMDV inh	LASV entry inh	Marburg entry inh	HCV inh
COc1ccc(NC(=O)/C=C/c2c(Cl)nc3ccccn23)cc1	-62*	-3%	nt	nt	?
COc1ccc2[nH]c3c(NCCCOC(C)C)ncnc3c2c1	86	2%	?	?	11µM*
C[C@H]1[C@H](C)CC[C@]2(C(=O)O)CC[C@]3(C)C(=CC[C@@H]4[C@@]5(C)CC[C@H](O)C(C)(C)[C@@H]5CC[C@]43C)[C@H]12	-13	-24%	nt	nt	0.32µM*
O=C(OCC(=O)N1CCc2ccccc21)c1c2c(nc3ccccc13)CCCC2	-7	-13%	?	?	2µM*
OC(COCc1ccccc1)Cn1cnc2ccccc21 (stereo not drawn)	-22	7%	-2%	2%	2%
C=CC[C@H](CC(=O)N(CCO)Cc1ccccc1)C(=O)N[C@H](COC(=O)[C@@H](CC=C)Cc1ccc(F)cc1)Cc1ccccc1	94	?	nt	nt	10µM*
Cn1c(SCC(=O)N2CCN(c3ccccc3)CC2)nnc1-c1cc2ccccc2o1	-66*	3.5µM*	-20%	?	?
COc1cccc(C2(CC(=O)N3CCN(c4ccccc4O)CC3)CC(=O)N(C3CCCC3)C2=O)c1 (stereo not drawn)	nt	30%	nt	nt	nt
CCn1c2c(c3cc(OCC(C)C)ccc31)CCCC2=O	8	nt	?	-14%	?
CCn1c(-c2nonc2N)nc2ccncc21	nt	nt	-6%	nt	nt
COc1cccc(C(=O)Nc2nnc(-c3ccc(OC)cc3OC)s2)c1	?	11%	nt	0%[46.1 µM]	10µM*
Cn1c(=O)n(C/C=C/c2ccccc2)c(=O)c2c1nc1n2CCN1c1ccccc1	49	-7%	9%[46.1 µM]	nt	nt
CCOC(=O)N1CCN(C(=O)c2ccc3c(c2)N=C(CC)c2cc(C)ccc2S3)CC1	-39	-11%	nt	nt	?
O=c1c(Cl)c(NCc2ccccc2)cnn1C12CC3CC(CC(C3)C1)C2	-61*	38%	?	?	31%
CC1CCN(c2nc3ccc(C(=O)N4CCN(Cc5ccc6c(c5)OCO6)CC4)cc3s2)CC1	?	-14%	nt	3%	3.2µM*
COc1ccc(CCN2C(=O)c3[nH]nc(-c4ccccc4O)c3C2c2cccc(Cl)c2)cc1 (stereo not drawn)	?	-13%	?	?	?
COc1cccc(NC(=S)N(CCCN2CCCC2)Cc2cccn2Cc2ccc(Cl)cc2)c1	-34	-22%	?	?	?
CCOc1ccccc1NC(=O)CSc1nc2c([nH]c3ccccc32)c(=O)n1-c1ccccc1	89	-20%	-22%[46.1 µM]	nt	nt
CCOC(=O)c1c(CN2CCOCC2)n(-c2ccccc2)c2cc(Br)c(O)cc12	?	8%	-5%	12%	-7%
COc1ccc(S(=O)(=O)N2CCN(c3ccccc3F)CC2)cc1-c1noc(C)n1	-15	7%	16%[46.1 µM]	9%[46.1 µM]	nt
Cc1ccc(Sc2ncccc2C(=O)O)cc1C	-67*	?	6%	-2%	21%
C#CCCCCCCCCCCCC(O)CC(O)CO (stereo not drawn)	nt	-13%	nt	nt	nt
O=S(=O)(c1ccc(SCCOc2ccc(Br)cc2)nc1)N1CCCC1	?	-19%	-21%	?	5.6µM*
CC1(C)Cc2c(c(N3CCOCC3)nc3sc4c(NCCN)ncnc4c23)CO1	0	-12%	nt	nt	7.1µM*
C=C1C(=O)O[C@H]2C[C@@H](C)[C@@H]3C=CC(=O)[C@@]3(C)C[C@H]12	-99*	25µM*	nt	nt	-51%
SMILES	HCMV antiviral	FMDV inh	LASV entry inh	Marburg entry inh	HCV inh
COc1ccc(NS(=O)(=O)c2cc(NC(=O)c3cnccn3)ccc2OC)cc1Br	-5	48%	?	?	?
Cc1ccc(S(=O)(=O)Nc2cccc3cccnc23)c([N+](=O)[O-])c1	-98*	?	10µM*	?	?
Cc1ccc(-c2cc3nn(-c4ccccc4)c(N)c3c(=O)o2)cc1	-12	-28%	12%	-26%	10µM*
CCCCn1c(=O)[nH]c(=O)c2c1nc(CN1C(=O)c3ccccc3S1(=O)=O)n2CCC	-7	?	18%	-3%	-8%
Cc1ccc2c(c1)c1c(c(=O)n(-c3cccc(Cl)c3)c(=O)n1CC(=O)Nc1c(C)cccc1C)n2C	6	-5%	-17%[46.1 µM]	4%[46.1 µM]	nt
NNS(=O)(=O)c1ccc(N2CCCC2=O)c([N+](=O)[O-])c1	0	-3%	nt	nt	8%
